CHX counter: counter-screen for Shiga toxin inhibitors: cycloheximide protein synthesis inhibition | 12% of 300,000 active | max response, % | AID 2314 | cell reporter, cycloheximide protein synthesis inhibition counterscreen; in the data active = max response mostly above about 13%, no sharp cut-off; inactive = mostly below about 14%; note: read at 38.3 µM for the half of the compounds with a filed dose; 0% is about no effect
Pf growth 48h: P. falciparum growth inhibition at 48 hours (one generation) | AID 504832 | P. falciparum luciferase growth in erythrocytes, 48 h | Potency, µM (series often up to 28.7 µM), for the others: top-dose activity change, negative = inhibition, most hits filed as inhibitors | 5.9% of 310,000 active; note: potency is the fitted concentration of half-maximal effect; % is set by controls: 0 for no effect and ±100 for the full control effect
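Luciferase-expressing P. falciparum in infected erythrocytes (2% hematocrit, 0.1% parasitemia final) in RPMI 1640/0.5% Albumax were exposed to compound for 48 hours at 37 C, 5% CO2; growth read as luminescence.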
Pf growth 96h: P. falciparum growth inhibition at 96 hours | P. falciparum luciferase reporter growth, 96 h | Potency, µM (titrated, usually from 28.7 µM), for the others: top-dose activity change, negative = inhibition, actives largely listed as inhibitors | 6.9% of 320,000 active | AID 504834; note: potency is the fitted concentration of half-maximal effect; % is set by controls: 0 for no effect and ±100 for the full control effect
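Readout is luminescence from an integrated firefly luciferase in P. falciparum. Red cells, 2% hematocrit and 0.05% parasitemia final, were cultured with compound through two parasite generations (96 hours) at 37 C, 5% CO2.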
Sm TGR inh: inhibitors of Schistosoma mansoni thioredoxin glutathione reductase; purified TGR, DTNB reduction, TNB absorbance 405 nm; Potency, µM (highest dose often 114 µM), for inactives: top-dose activity change, negative = inhibition, most hits filed as inhibitors; 3% of 360,000 active; AID 485364; note: potency is the fitted concentration of half-maximal effect; % is set by controls: 0 for no effect and ±100 for the full control effect; nearly all actives have a fitted effect of over 60% in size
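Kinetic colorimetric format: TGR-catalysed, NADPH-driven DTNB reduction monitored via TNB absorbance. Enzyme dispensed at 20 nM; compound exposure 15 min at room temperature before reaction start.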
Shiga toxin inh: inhibitors of Shiga toxin in Vero cells; Vero cells, Shiga toxin protein synthesis inhibition reporter; inhibition, % at 38.7 µM; 9.2% of 290,000 active; AID 2315; in the data active = inhibition mostly above about 28%, no sharp cut-off; inactive = mostly below about 43%; note: 0% is about no effect
NS1 inh: influenza NS1 inhibition; Potency, µM (top dose mostly 46.1 µM), inactives show top-dose activity, positive = more growth; 0.4% of 270,000 active; calls by dose curve; note: potency is the fitted concentration of half-maximal effect; actives are rising curves; nearly all actives have a fitted effect of over 50% in size
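OD600 was taken as the measure of yeast growth restored by compound in an NS1-expressing S. cerevisiae strain. Cells had been washed out of glucose medium and diluted 1:100 into galactose -URA medium, pH 6.0.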
An asterisk follows results filed as active; ? = inconclusive; nt = no result shown; [ ] = dose if it differs, or a comment. Sampled rows, rich in hits. Any-hit rate of the full collection: about 21%. Unless noted, calls come from the whole dose curve; as a rule, active = well fitted curve in the direction sought with a large enough effect; inconclusive = small, poorly fitted or top-dose-only effect, or another doubt; inactive = no such curve, though single readings can be large; an effect the other way counts as inactive or inconclusive.

SMILES | CHX counter | Pf growth 48h | Pf growth 96h | Sm TGR inh | Shiga toxin inh | NS1 inh
O=C(COC(=O)c1ccc(F)c(S(=O)(=O)N2CCOCC2)c1)NCCc1ccccc1 | nt | 2% | -14% | 0% | nt | nt
C/C(=N\NC(=O)c1ccccc1OCCOc1ccccc1)c1ccccc1F | nt | 12µM* | ? | -2% | nt | nt
O=C(Cc1ccccc1F)Nc1nc(-c2ccc(F)cc2)cs1 | 26* | 36% | 53% | 10% | 64* | -36%
CC(C)c1ccc(C(=O)N(c2ccccn2)C(C)c2ccco2)cc1 (stereo unspecified) | 30* | ? | ? | 9% | 90* | -50%
Cc1cc(OCC(=O)Nc2ccccc2N2CCOCC2)c(C(C)C)cc1Cl | nt | ? | ? | 3% | nt | nt
O=C(NC(=S)Nc1ccccn1)c1ccc([N+](=O)[O-])cc1 | 51* | 74% | ? | 7% | 199* | 1%
Cc1cc(-c2sccc2C)nc(-n2cccc2)n1 | 11 | -6% | 0% | -18% | 45 | -2%
O=C(CCCc1nc2ccccc2s1)Nc1ccccc1 | 24 | -11% | -32% | -7% | 24 | nt
COc1ccc(CCN(Cc2cc3ccc(C)cc3[nH]c2=O)C(C)=O)cc1OC | -3 | 2.3µM* | -2% | -3% | -5 | 1%
Cc1c(C(=O)NCC(c2ccc(Cl)cc2)N2CCOCC2)oc2ccccc12 (stereo unspecified) | nt | nt | nt | -1% | nt | nt
COc1ccc(CCN(Cc2cc3cccc(C)c3n3nnnc23)C(=O)c2ccncc2)cc1OC | -2 | -18% | -21% | 2%[57.1 µM] | -12 | 6%
Cc1ccc(C(=O)OCC(=O)N2CCCc3ccccc32)cc1C | nt | 10% | 0% | -8% | nt | nt
CCCCn1c(N)c(N(CCOC)C(=O)COC(=O)COc2cc(C)c(Cl)cc2C(C)C)c(=O)[nH]c1=O | nt | -21% | 4% | -5% | nt | nt
Cc1ccc(N2C(=O)CC(N(CCc3ccccc3)C(=S)Nc3ccc(N(C)C)cc3)C2=O)cc1 (stereo unspecified) | -3 | 12µM* | ? | -13% | 19 | ?
CC1=C(C(N)=O)C(c2cccc(Br)c2)n2nc(SCc3ccccc3)nc2N1 (stereo unspecified) | nt | nt | nt | -9% | nt | nt
Cc1ccc(N=Nc2ccc(O)cc2)c(Br)c1 | 44* | 179% | 336% | 0% | 49* | -153%
CC1CCC(NC(=O)c2ccc(COc3ccccc3)o2)CC1 (stereo unspecified) | nt | 8% | ? | -32% | nt | nt
CC(C)c1nc2ccc(C(=O)NCCCN3CCN(c4cccc(Cl)c4)CC3)cc2o1 | nt | nt | nt | 3% | nt | nt
CN1C(=O)N(C)C2(c3ccccc3)NC(=O)NC12c1ccccc1 (stereo unspecified) | -2 | -6% | ? | -23% | 26 | 1%
COc1ccc(-c2cc(C(=O)Nc3cc(C)nn3-c3ccccc3)no2)cc1 | 40* | 39% | nt | 13% | 72* | -3%
Cc1c(NC(=O)c2cc3ccccc3oc2=O)c(=O)n(-c2ccccc2)n1C | 42* | nt | 56% | -9% | 86* | 1%
COc1ccc(C(=O)NNC(=O)C(=O)Nc2ccc(C)cc2)cc1 | 4 | 19% | 2% | 94% | 7 | -12%
Cc1cc(NC(=O)c2ccccc2)ncc1NC(=O)c1cccs1 | 40* | 118% | 3% | nt | 124* | -4%
C=CCn1c(=NC(=O)C2COc3ccccc3O2)sc2cccc(OC)c21 (stereo unspecified) | -2 | 7.4µM* | 1.2µM* | ? | 22 | 1%
COC(=O)N/N=C/c1c[nH]c2ccccc12 | 1 | 33% | 44% | 8% | 10 | 4%
CSc1ncc(C(=O)Nc2cccc(C)c2C)c(C)n1 | 1 | -27% | -15% | -3% | -2 | -1%
Cc1cnc(C(=O)Nc2ccc(C(=O)N3CCCCC3)cc2)cn1 | 6 | 8% | 155% | 10% | 12 | ?
COC(=O)N/N=C/c1cccnc1 | -4 | 11% | -5% | 2% | -7 | 2%
CCOc1ccc(NC(=O)Cn2c(=O)n(CC(=O)NCCc3ccccc3)c(=O)c3sccc32)cc1 | nt | nt | nt | -4% | nt | nt
CC(C)CCN(CCC(C)C)C/C(O)=C(\C#N)c1nc(-c2ccccc2)cs1 | -1 | nt | 2.6µM* | -16% | -8 | 4%
